# What was measured:
# Test in all cases: PBM binding z-score (relative to random genomic background probes); higher = stronger binding; sequences stand for … in GC…GCGATTGACAGCGTAGAATGAAGG
# [1] = system: FXR:RXRa (NR concentration 270 nM, RXRa partner concentration 90 nM)
# In short: (§1)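 For binding z-scores, the reference was random background probes on custom Agilent 4×180K protein-binding microarrays. These arrays were incubated 1 h with ligand-free nuclear receptor dimers in PBS pH 7.4, 2% milk, 0.02% Triton X-100, 1 mM DTT, 0.2 mg/mL BSA and 0.4 mg/ml salmon testes DNA. Fluorescence was scanned after antibody detection of each partner (one per run) and regression-normalized.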
# [2] = system: LXRa:RXRa (NR concentration 270 nM, RXRa partner concentration 90 nM)
# In short: as §1
# [3] = system: LXRa homodimer (NR concentration 270 nM)
# In short: as §1
# [4] = system: LXRb:RXRa (NR concentration 270 nM, RXRa partner concentration 90 nM)
# In short: as §1
# [5] = system: LXRb homodimer (NR concentration 270 nM)
# In short: as §1
# [6] = system: PPARa:RXRa (NR concentration 270 nM, RXRa partner concentration 90 nM)
# In short: as §1
# [7] = system: PPARg:RXRa (NR concentration 180 nM, RXRa partner concentration 90 nM)
# In short: as §1
# [8] = system: PPARg:RXRa 270nM:90nM, anti-RXR (NR concentration 270 nM, RXRa partner concentration 90 nM)
# In short: as §1
# [9] = system: PPARg:RXRa 30nM:10nM, anti-RXR (NR concentration 30 nM, RXRa partner concentration 10 nM)
# In short: as §1
# [10] = system: PPARg:RXRa 90nM:30nM, anti-RXR (NR concentration 90 nM, RXRa partner concentration 30 nM)
# In short: as §1
Sequence,PBM binding z-score [1],PBM binding z-score [2],PBM binding z-score [3],PBM binding z-score [4],PBM binding z-score [5],PBM binding z-score [6],PBM binding z-score [7],PBM binding z-score [8],PBM binding z-score [9],PBM binding z-score [10]
TCGAGTAGGTTCGGGGCATTCAGAATGGCGTCGA,-0.238,-0.318,-0.554,-0.184,-1.07,0.187,-0.622,0.0439,0.452,0.234
CCCTACGGGTCAAGGTTATAGCACGGGTGGTACG,5.27,3.4,0.278,2.78,-0.151,4.7,3.55,4.19,1.1,2.75
CAGCCTAGGTCAGGGCCAGTATTGGAGGAACGTT,1.65,0.996,-0.403,0.567,-1.11,2.03,0.396,0.87,-0.497,0.402
TGAATGAGGTTAAAGTTCAGGGAACGTGGCGTCG,5.71,4.98,2.46,3.68,0.344,6.3,9.26,8.25,8.5,9.05
TCACATAGGTAAATGCTAGGTGAAAGTCCGATCT,0.401,0.564,-0.036,0.378,-0.343,1.03,0.475,1.83,3.11,2.49
TCTAGTTGGTCACGGACGTCACACACGACGGGTA,0.24,0.203,-0.153,0.406,0.211,0.764,1.24,1.59,2.77,1.95
CCTAATGGGCCAAAAAGGTCATTGATGCCGATAA,3.45,4.14,3.21,4.2,0.435,4.59,2.58,3.36,1.37,2.69
TCTCGAAGGACACGAAAGGTCAGAGCTCGACATC,2.94,3.47,2.63,3.26,0.0129,3.58,1.59,3.13,3.42,3.16
CAAACTAGGTCACGAACGGTCAAAGTCGAATGAC,5.85,7.42,4.34,5.78,1.18,5.62,9.57,8.01,5.99,7.93
CCTCCAAGGTCAATGCTAGGTCAGTGAAAGCATT,6.43,5.53,2.29,4.51,1.02,5.22,3.95,4.93,1.2,3.28
CAAACTAGGTCAATGTCAAAGTCGGTTTGTGCCA,3.38,2.45,0.407,1.97,0.714,4.9,7.78,6.44,4.27,6.04
CCAGACAGGTGAAAGGAAACTCAGTCTGGTACGC,-0.00156,-0.109,-0.46,-0.0929,-0.489,0.52,0.81,1,-0.0154,0.657
